Test results: PubChem BioAssay (NCI)
The panel holds about 79,000 compounds, 15% with a hit somewhere; the sample as a whole holds those more often. Unmarked numbers belong to inactive results. Activity calls are given as the source filed them. No stated cut-off is given here; in the data, active means growth inhibition above about 70%; inactive means the rest.

Experiments:
[1] = NCI Yeast Anticancer Drug Screen. Data for the rad50 strain (AID 155);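 further: 0% = growth of vehicle-only cultures of the same strain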; details: S. cerevisiae rad50 strain growth inhibition, hits give high values
How it was run: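 Cells are treated with compound, grown, and their growth is then scored against vehicle-only cultures of the same repair-deficient yeast strain.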

[2] = NCI Yeast Anticancer Drug Screen. Data for the mec2-1 strain (AID 157); details: S. cerevisiae mec2-1 strain, hits give high values
How it was run: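 Compounds were applied to mec2-1 yeast cells. Their growth was then compared with that of vehicle-treated cultures to give growth inhibition.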

[3] = NCI Yeast Anticancer Drug Screen. Data for the sgs1 mgt1 strain (AID 161);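 further: 0% = growth of cultures given vehicle only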; details: S. cerevisiae sgs1 mgt1 strain, hits give high values
How it was run: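 Compounds are added to genetically altered yeast, and growth is compared with cultures given vehicle alone to give percent inhibition.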

[4] = NCI Yeast Anticancer Drug Screen. Data for the cln2 rad14 strain (AID 165);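 further: 0% = growth equal to vehicle treated cultures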; details: S. cerevisiae cln2 rad14 strain, hits give high values
How it was run: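 Strain: cln2 rad14 yeast, altered in cell cycle control and DNA damage repair. Read-out: growth inhibition vs vehicle.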

[5] = NCI Yeast Anticancer Drug Screen. Data for the bub3 strain (AID 167); details: S. cerevisiae bub3 mutant strain, hits give high values
How it was run: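 Part of a panel of yeast mutants defective in DNA damage repair or cell cycle regulation. Each strain is grown with compound, and inhibition is calculated relative to solvent-treated cultures.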

[6] = NCI Yeast Anticancer Drug Screen. Data for the mlh1 rad18 strain (AID 175); details: S. cerevisiae mlh1 rad18 strain growth inhibition, hits give high values
How it was run: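 A repair-deficient yeast strain is exposed to test compound, and growth is scored relative to vehicle-treated controls.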

[7] = at 5.0 µM (retest, dose inferred, filed as 0.5)
[8] = at 50.0 µM (retest, dose inferred, filed as 5.0)

SMILES | growth inhibition [1, 7] | growth inhibition [1, 8] | growth inhibition ([1]; at 50.0 µM) | growth inhibition [2, 7] | growth inhibition [2, 8] | growth inhibition ([2]; at 50.0 µM) | growth inhibition [3, 7] | growth inhibition [3, 8] | growth inhibition ([3]; at 50.0 µM) | growth inhibition [4, 7] | growth inhibition [4, 8] | growth inhibition ([4]; at 50.0 µM) | growth inhibition [5, 7] | growth inhibition [5, 8] | growth inhibition ([5]; at 50.0 µM) | growth inhibition [6, 7] | growth inhibition [6, 8] | growth inhibition ([6]; at 50.0 µM)
CCOc1ccc2c(c1)CCC1C2CCC2(C)CC(O)CC12 (stereo not given) | 11% | 98% (active) | 97.7% (active) | 3% | 67% | 97.5% (active) | 22% | 99% (active) | 54% | -18% | 82% (active) | 98.6% (active) | -4% | -3% | 98.1% (active) | 14% | 99% (active) | 98.6% (active)
CCCCCCCCCCCCCCCCNCCCN(C)CCCN | -1% | 98% (active) | 88.5% (active) | -19% | 98% (active) | 93.5% (active) | 2% | 97% (active) | 93.3% (active) | -26% | 97% (active) | 92% (active) | -26% | 97% (active) | 92.4% (active) | -68% | 97% (active) | 90.3% (active)
Cc1ccnc2ccc3ccccc3c12 | -142% | 22% | -17.9% | -48% | -38% | -1% | -63% | -21% | 20.4% | -62% | -49% | 22.3% | -67% | -18% | 31% | -138% | -55% | 33.3%
CCCCCCCCCc1c(O)c(O)c(CCCCCCCCC)c(CCCCCCCCC)c1CCCCCCCCC | 1% | 27% | 54.9% | -11% | 30% | -5.95% | -10% | 28% | 54.9% | 33% | 55% | 49.9% | -6% | 87% (active) | 55.4% | -6% | 38% | 85.3% (active)
CCOc1ccc(C(=O)CCN2CCOCC2)cc1 | 8% | 40% | 77.5% (active) | 14% | 27% | 42.1% | 20% | 53% | 57% | 15% | 59% | 52.9% | 14% | 46% | 46% | 6% | 35% | 55.3%
CC1([N+](=O)[O-])C(=O)C2(N3CCOCC3)CCCC2C1c1ccccc1 (stereo not given) | -9% | 75% (active) | -2% | -7% | 99% (active) | -0.3% | -1% | 90% (active) | 4.95% | 1% | 40% | -7.7% | -12% | 98% (active) | -5.2% | 10% | 96% (active) | 7.65%
O=c1cccccc1[O-].O=c1cccccc1[O-].O=c1cccccc1[O-].[Nd+3] | 11% | 11% | 91.9% (active) | 20% | 20% | 91% (active) | 15% | 15% | 89.3% (active) | 3% | 3% | 80.9% (active) | 9% | 9% | 92.5% (active) | 13% | 13% | 87.2% (active)
COc1ccc(/C=C2\SC(=S)N(/C=C(/C#N)C(=O)c3ccc4ccccc4c3)C2=O)cc1OC | -11% | 98% (active) | 97.4% (active) | -18% | 99% (active) | 98.5% (active) | 1% | 98% (active) | 97.2% (active) | -13% | 97% (active) | 95.3% (active) | -22% | 98% (active) | 98.6% (active) | 5% | 99% (active) | 98.3% (active)
COC(=O)C1C(=O)CC(c2ccccc2)C1c1ccccc1 (stereo not given) | 2% | -4% | 6.5% | 1% | -3% | -6.25% | -1% | -4% | -7.85% | 0% | -5% | 15.8% | 7% | 10% | 1.2% | 0% | -3% | -0.75%
O=C(Cc1ccc(C2=NCCN2)cc1[N+](=O)[O-])c1ccc(C2=NCCN2)cc1 | -3% | 73% (active) | 49.2% | -7% | 35% | 89.6% (active) | 0% | 55% | 26.8% | -5% | 16% | 25% | -8% | 71% (active) | 49.3% | -5% | 68% | 68.7%
N=C(N)c1ccc(Nc2ccc(C(=N)N)cc2)cc1 | 20% | 5% | 91.2% (active) | 30% | -7% | 86.3% (active) | 19% | 9% | 90% (active) | 1% | 14% | 72.2% (active) | 21% | 56% | 97.8% (active) | 14% | 39% | 91% (active)
CN(C)c1ccc(C(c2ccc(N(C)C)cc2)c2cccc([N+](=O)[O-])c2)cc1 | -2% | -3% | -11.2% | -3% | -13% | 0.2% | -2% | -1% | -2.45% | -8% | -33% | 14.9% | 43% | 26% | 50.1% | -2% | -12% | 7.9%
O=P(O)(O)Oc1c(O)c2ccccc2c2ccccc12 | 14% | 73% (active) | 91.4% (active) | 22% | 95% (active) | 94.8% (active) | 17% | 85% (active) | 97.5% (active) | 5% | 97% (active) | 97% (active) | 25% | 92% (active) | 99.6% (active) | 17% | 94% (active) | 99.3% (active)
CSC1=NSC(c2ccccc2)=C(c2ccccc2)S1 | 7% | 9% | 7.95% | -15% | 10% | -1.45% | -11% | 0% | 27.8% | 33% | 88% (active) | 62.5% | 9% | 43% | 43.1% | 5% | 16% | 10.2%
O=C(Nc1ccc(C(=O)Nc2ccc3c(O)cc(S(=O)(=O)O)cc3c2)cc1)c1ccccc1 | 0% | -2% | 25.8% | 2% | 34% | -5.7% | 2% | 21% | 25.8% | 1% | -13% | 1.4% | 0% | -6% | 1.15% | 19% | 6% | 47%
COC(=O)C(O)(/C(=N\O)c1ccccc1)c1ccccc1 (stereo not given) | 0% | 0% | 4.8% | 0% | -1% | 16.7% | 5% | 0% | 25.6% | -1% | -5% | 71.1% (active) | 0% | -8% | 29.1% | 0% | -2% | 8.35%
CC(C)(C)/C=N/NS(=O)(=O)c1ccccc1 | -114% | -146% | -1% | -43% | -43% | -7.35% | -44% | -62% | 2.5% | -50% | -61% | 40.5% | -57% | -67% | -5.2% | -100% | -108% | 4.65%
Cc1ccccc1N1C(=O)c2ccccc2C1=O | 1% | 8% | 61.1% | -6% | 11% | 98.8% (active) | 1% | 7% | 90.1% (active) | 6% | 9% | 83.3% (active) | 1% | 16% | 98.2% (active) | 0% | 8% | 84% (active)
CCCCCC/C=C\CCCCCCCCCc1c(O)c(OC)cc(O)c1CN(C)C | 5% | 94% (active) | 80.7% (active) | -17% | 94% (active) | 88.3% (active) | 15% | 96% (active) | 87.1% (active) | 13% | 30% | 86.2% (active) | 5% | 96% (active) | 80.8% (active) | 2% | 94% (active) | 79.6% (active)
O=C(NNc1ccccc1)c1cccc([N+](=O)[O-])c1 | 23% | 98% (active) | 98.2% (active) | 31% | 99% (active) | 98.5% (active) | 39% | 99% (active) | 98.8% (active) | 28% | 98% (active) | 93.7% (active) | 29% | 99% (active) | 99.4% (active) | 29% | 98% (active) | 98.8% (active)
